# According to PubChem BioAssay (NCI):
# The panel holds about 83,000 compounds, 20% with a hit somewhere; the sample as a whole holds those more often.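 Negative percent growth values reflect cell death: -40 means 40% of the cells present at the start died, and -100 means all died.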 Values without a mark were called inactive. Active and inactive are the calls of the source. The calls were made as follows: active = growth percent below 10; inactive = the rest.
# Tested on: MDA-MB-468 breast
# Assay: NCI-60 one-dose screen, 48 h (100 = growth as untreated, 0 = no growth, -100 = all killed)
# Conditions: 10 µM unless noted
row,SMILES,growth
1,COc1ccc(/C=C/C(=O)c2c(C)nc3ccccc3c2/C=C/c2ccccc2)c(OC)c1,87%
2,N#CC1=CC2CN(Cc3ccccc3)C1C1C(=O)N(c3ccccc3)C(=O)C21 (stereo not given),93.8%
3,Oc1ccc(N=Cc2ccc(OCc3ccccc3)cc2)cc1,97.6%
4,CC1(C)C(N)=Nc2cc(OCCCN3Cc4ccc(OCCc5cn(CC(=O)N6CCC(CCN7CCCC7)CC6)nn5)cc4C3)c(OCC3CC3)cc21,108%
5,CCCCCCCCN(CCO)CCCCCCCC,98.7%
6,CC1CC(C)/C(=N/NC(N)=O)C(C(O)CC2CCC(=O)NC2=O)C1 (stereo not given),46.9%
7,Cl.Fc1c[c-]c(-c2ccccn2)c(F)c1.[Pt].c1ccc(P(c2ccccc2)C([PH+](c2ccccc2)c2ccccc2)[PH+](c2ccccc2)c2ccccc2)cc1,-4.27% (active)
8,CCNC(=O)Oc1ccc(/C(=C(/C)c2ccc(OC)cc2)c2ccc(OCCN3CCCCCC3)cc2)cc1,38.3%
9,CCOC(=O)/C=C1/SC(=Nc2ccc(C#N)cc2)N(Cc2ccco2)C1=O,27.5%
10,O=C(c1ccc(O)cc1)c1ccc(O)cc1,110%
11,Oc1ccccc1/C=N/NC(=S)NC1CC2C=CC1C2 (stereo not given),73.1%
12,CCNC(=S)NN,34.9%
13,NS(=O)(=O)c1ccc(CCN2C(=O)/C(=C\c3ccc(Cl)cc3)C=C2c2ccc(Oc3ccccc3)cc2)cc1,76.7%
14,COC(=O)Nc1nc2ccc(C(=O)c3cccs3)cc2[nH]1,5.96% (active)
15,NC(=O)OCCO,113%
16,COc1ccc(CNCCN2C(=O)c3ccc4c5c(ccc(c35)C2=O)C(=O)N(CCNCc2ccc(OC)cc2)C4=O)cc1,-94.3% (active)
17,COc1ccc(C(=O)c2cc3c(N)c(C(=O)Nc4ccccc4)sc3nc2C)cc1,3.89% (active)
18,CCOC(=O)c1ccc(Nc2sc(C(=O)c3ccc(Br)cc3)c(N)c2C#N)cc1,1.55% (active)
19,Cc1cc(C)c2c(-c3nnc(N)s3)cc(=O)oc2c1,104%
20,COc1ccc(-c2nc3c(c(-c4ccc(Cl)cc4)nn3-c3ccccc3)c(-c3ccc(O)cc3)c2C#N)cc1,54.8%
21,N#CC1=C(N)Oc2c(c(=O)[nH]c3ccc(Cl)cc23)C12C(=O)c1ccccc1C2=O,96.6%
22,CN1CCN(c2nc(-c3cnc4ccccc4n3)cc3ccccc23)CC1,9.21% (active)
23,C=CCn1c(CN2CCN(c3cc4c(cc3F)c(=O)c(C(=O)O)cn4C3CC3)CC2)n[nH]c1=S,105%
24,O=C(Nc1nc2c(C(F)(F)F)cccc2s1)c1cc(Cl)ccc1O,-10.5% (active)
25,C=C(C)[C@@H]1CC[C@]2(C(=O)N3CCN(C)CC3)CC[C@]3(C)[C@H](CC[C@@H]4[C@@]5(C)C/C(=C/c6ccncc6)C(=O)C(C)(C)[C@@H]5CC[C@]43C)[C@@H]12,55.6%
